# Measurements from the supplement of paper PMC4466140.
# Experiments:
# Assay in all cases: SPOT peptide array binding signal intensity (averaged, normalized) (arbitrary units (background-subtracted, floor 0; scale differs between SH3 domains)); higher = stronger binding of the SH3 domain to the peptide
# [1] = target: AgAbp1
# Procedure, shortened: (§1)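 Cellulose membranes carried synthetic 15-mer peptides with cysteines swapped for serines. These were incubated overnight at 4°C with 10 μg/ml of GST-fused SH3 domains from four yeast species in TBS-based blocking buffer. Binding signal, detected with anti-GST antibody and quantified in Genespotter, is the normalized, background-subtracted spot intensity averaged over replicates, in arbitrary units specific to each domain.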
# [2] = target: AgBbc1
# Procedure, shortened: as §1
# [3] = target: AgBem1-D1
# Procedure, shortened: as §1
# [4] = target: AgBzz1-D1
# Procedure, shortened: as §1
# [5] = target: AgBzz1-D2
# Procedure, shortened: as §1
# [6] = target: AgCyk3
# Procedure, shortened: as §1
# [7] = target: AgFus1
# Procedure, shortened: as §1
# [8] = target: AgHof1
# Procedure, shortened: as §1
# [9] = target: AgHse1
# Procedure, shortened: as §1
# [10] = target: AgLsb1
# Procedure, shortened: as §1
# [11] = target: AgLsb4
# Procedure, shortened: as §1
# [12] = target: AgMyo5
# Procedure, shortened: as §1
# [13] = target: AgNbp2
# Procedure, shortened: as §1
# [14] = target: AgRvs167
# Procedure, shortened: as §1
# [15] = target: AgSho1
# Procedure, shortened: as §1
# [16] = target: AgSla1-D1-D2
# Procedure, shortened: as §1
# [17] = target: AgSla1-D3
# Procedure, shortened: as §1
# [18] = target: CaAbp1-D1
# Procedure, shortened: as §1
# [19] = target: CaAbp1-D2
# Procedure, shortened: as §1
# [20] = target: CaBbc1
# Procedure, shortened: as §1
# [21] = target: CaBem1-D1
# Procedure, shortened: as §1
# [22] = target: CaBzz1-D1
# Procedure, shortened: as §1
# [23] = target: CaBzz1-D2
# Procedure, shortened: as §1
# [24] = target: CaCyk3
# Procedure, shortened: as §1
# [25] = target: CaFus1
# Procedure, shortened: as §1
# [26] = target: CaHof1
# Procedure, shortened: as §1
# [27] = target: CaHse1
# Procedure, shortened: as §1
# [28] = target: CaLsb1
# Procedure, shortened: as §1
# [29] = target: CaLsb4
# Procedure, shortened: as §1
# [30] = target: CaMyo5
# Procedure, shortened: as §1
# [31] = target: CaNbp2
# Procedure, shortened: as §1
# [32] = target: CaRvs167
# Procedure, shortened: as §1
# [33] = target: CaRvs167-3
# Procedure, shortened: as §1
# [34] = target: CaSho1
# Procedure, shortened: as §1
# [35] = target: CaSla1-D1-D2
# Procedure, shortened: as §1
# [36] = target: CaSla1-D3
# Procedure, shortened: as §1
# [37] = target: ScAbp1
# Procedure, shortened: as §1
# [38] = target: ScBbc1
# Procedure, shortened: as §1
# [39] = target: ScBem1-D1
# Procedure, shortened: as §1
# [40] = target: ScBzz1-D1
# Procedure, shortened: as §1
# [41] = target: ScBzz1-D2
# Procedure, shortened: as §1
# [42] = target: ScCyk3
# Procedure, shortened: as §1
# [43] = target: ScFus1
# Procedure, shortened: as §1
# [44] = target: ScHof1
# Procedure, shortened: as §1
# [45] = target: ScHse1
# Procedure, shortened: as §1
# [46] = target: ScLsb1
# Procedure, shortened: as §1
# [47] = target: ScLsb2
# Procedure, shortened: as §1
# [48] = target: ScLsb3
# Procedure, shortened: as §1
# [49] = target: ScLsb4
# Procedure, shortened: as §1
# [50] = target: ScMyo3
# Procedure, shortened: as §1
# [51] = target: ScMyo5
# Procedure, shortened: as §1
# [52] = target: ScNbp2
# Procedure, shortened: as §1
# [53] = target: ScPex13
# Procedure, shortened: as §1
# [54] = target: ScRvs167
# Procedure, shortened: as §1
# [55] = target: ScSho1
# Procedure, shortened: as §1
# [56] = target: ScSla1-D1-D2
# Procedure, shortened: as §1
# [57] = target: ScSla1-D3
# Procedure, shortened: as §1
# [58] = target: SpAbp1-D1
# Procedure, shortened: as §1
# [59] = target: SpBbc1
# Procedure, shortened: as §1
# [60] = target: SpBzz1-D1
# Procedure, shortened: as §1
# [61] = target: SpBzz1-D2
# Procedure, shortened: as §1
# [62] = target: SpCyk3
# Procedure, shortened: as §1
# [63] = target: SpHof1
# Procedure, shortened: as §1
# [64] = target: SpHof1-2
# Procedure, shortened: as §1
# [65] = target: SpHof1-3
# Procedure, shortened: as §1
# [66] = target: SpHse1
# Procedure, shortened: as §1
# [67] = target: SpLsb1
# Procedure, shortened: as §1
# [68] = target: SpLsb4
# Procedure, shortened: as §1
# [69] = target: SpMyo1
# Procedure, shortened: as §1
# [70] = target: SpNbp2
# Procedure, shortened: as §1
# [71] = target: SpPex13
# Procedure, shortened: as §1
# [72] = target: SpRvs167
# Procedure, shortened: as §1
# [73] = target: SpSla1-D1-D2
# Procedure, shortened: as §1
# [74] = target: SpSla1-D3
# Procedure, shortened: as §1
binder,measurement,setting,value
RKLRTVPGVPLIHLT,SPOT peptide array binding signal intensity,[1],13
same,SPOT peptide array binding signal intensity,[2],40.8
same,SPOT peptide array binding signal intensity,[3],41
same,SPOT peptide array binding signal intensity,[4],8
same,SPOT peptide array binding signal intensity,[5],16
same,SPOT peptide array binding signal intensity,[6],0.5
same,SPOT peptide array binding signal intensity,[7],53.5
same,SPOT peptide array binding signal intensity,[8],34.5
same,SPOT peptide array binding signal intensity,[9],19.5
same,SPOT peptide array binding signal intensity,[10],2
same,SPOT peptide array binding signal intensity,[11],18
same,SPOT peptide array binding signal intensity,[12],≤ 0
same,SPOT peptide array binding signal intensity,[13],934
same,SPOT peptide array binding signal intensity,[14],2
same,SPOT peptide array binding signal intensity,[15],≤ 0
same,SPOT peptide array binding signal intensity,[16],≤ 0
same,SPOT peptide array binding signal intensity,[17],0.25
same,SPOT peptide array binding signal intensity,[18],224
same,SPOT peptide array binding signal intensity,[19],83
same,SPOT peptide array binding signal intensity,[20],171
same,SPOT peptide array binding signal intensity,[21],1
same,SPOT peptide array binding signal intensity,[22],104
same,SPOT peptide array binding signal intensity,[23],90
same,SPOT peptide array binding signal intensity,[24],17
same,SPOT peptide array binding signal intensity,[25],147
same,SPOT peptide array binding signal intensity,[26],0.5
same,SPOT peptide array binding signal intensity,[27],1.25
same,SPOT peptide array binding signal intensity,[28],≤ 0
same,SPOT peptide array binding signal intensity,[29],73
same,SPOT peptide array binding signal intensity,[30],0.25
same,SPOT peptide array binding signal intensity,[31],281
same,SPOT peptide array binding signal intensity,[32],24.3
same,SPOT peptide array binding signal intensity,[33],7.25
same,SPOT peptide array binding signal intensity,[34],3.5
same,SPOT peptide array binding signal intensity,[35],20
same,SPOT peptide array binding signal intensity,[36],≤ 0
same,SPOT peptide array binding signal intensity,[37],14
same,SPOT peptide array binding signal intensity,[38],21
same,SPOT peptide array binding signal intensity,[39],27.5
same,SPOT peptide array binding signal intensity,[40],10
same,SPOT peptide array binding signal intensity,[41],1.5
same,SPOT peptide array binding signal intensity,[42],9
same,SPOT peptide array binding signal intensity,[43],37
same,SPOT peptide array binding signal intensity,[44],1
same,SPOT peptide array binding signal intensity,[45],178
same,SPOT peptide array binding signal intensity,[46],1.5
same,SPOT peptide array binding signal intensity,[47],2
same,SPOT peptide array binding signal intensity,[48],1030
same,SPOT peptide array binding signal intensity,[49],22
same,SPOT peptide array binding signal intensity,[50],≤ 0
same,SPOT peptide array binding signal intensity,[51],2
same,SPOT peptide array binding signal intensity,[52],1190
same,SPOT peptide array binding signal intensity,[53],59.5
same,SPOT peptide array binding signal intensity,[54],1390
same,SPOT peptide array binding signal intensity,[55],110
same,SPOT peptide array binding signal intensity,[56],73
same,SPOT peptide array binding signal intensity,[57],23.5
same,SPOT peptide array binding signal intensity,[58],17.5
same,SPOT peptide array binding signal intensity,[59],≤ 0
same,SPOT peptide array binding signal intensity,[60],71.5
same,SPOT peptide array binding signal intensity,[61],≤ 0
same,SPOT peptide array binding signal intensity,[62],≤ 0
same,SPOT peptide array binding signal intensity,[63],22.8
same,SPOT peptide array binding signal intensity,[64],2
same,SPOT peptide array binding signal intensity,[65],229
same,SPOT peptide array binding signal intensity,[66],68.8
same,SPOT peptide array binding signal intensity,[67],3.25
same,SPOT peptide array binding signal intensity,[68],369
same,SPOT peptide array binding signal intensity,[69],2.75
same,SPOT peptide array binding signal intensity,[70],7.5
same,SPOT peptide array binding signal intensity,[71],≤ 0
same,SPOT peptide array binding signal intensity,[72],616
same,SPOT peptide array binding signal intensity,[73],1
same,SPOT peptide array binding signal intensity,[74],≤ 0
